In article PMC7862700, “An all-to-all approach to the identification of sequence-specific readers for epigenetic DNA modifications on cytosine”:

How the values were obtained:
Assay in all cases: DAPPL (digital affinity profiling via proximity ligation, sequencing); 10 mM Tris-HCl pH 7.5, 50 mM NaCl, 1 mM DTT, 4% glycerol, room temperature, 30 min; GST-TFs on glutathione beads, 16-mer random dsDNA library, 0.1% formaldehyde crosslink after washing; high values mean tight binding
Conditions in all cases: protein: recombinant; tags: N-terminal GST; dsDNA, one strand shown
[1] = molecular target: T1, ERF (Homo sapiens, UniProt P50548 1-548)
T1 sequence: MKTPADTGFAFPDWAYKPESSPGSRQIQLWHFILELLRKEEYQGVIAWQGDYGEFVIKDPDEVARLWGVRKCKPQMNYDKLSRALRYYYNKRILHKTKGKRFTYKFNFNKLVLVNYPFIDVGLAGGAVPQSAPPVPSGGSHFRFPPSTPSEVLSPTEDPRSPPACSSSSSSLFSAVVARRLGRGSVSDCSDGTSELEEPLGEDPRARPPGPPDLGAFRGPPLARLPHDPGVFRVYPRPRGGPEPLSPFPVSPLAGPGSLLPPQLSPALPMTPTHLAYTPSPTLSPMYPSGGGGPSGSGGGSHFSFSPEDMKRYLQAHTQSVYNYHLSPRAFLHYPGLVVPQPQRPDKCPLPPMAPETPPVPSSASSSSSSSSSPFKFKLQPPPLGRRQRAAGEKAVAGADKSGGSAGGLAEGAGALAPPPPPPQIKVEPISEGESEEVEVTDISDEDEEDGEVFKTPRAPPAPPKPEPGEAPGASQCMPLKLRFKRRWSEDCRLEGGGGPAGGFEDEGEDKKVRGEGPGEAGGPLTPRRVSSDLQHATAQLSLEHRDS
In short: (§1)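 Human transcription factors were made in yeast as GST fusions, captured on glutathione beads and barcoded with DNA. With a tag-only sample included, the pool was incubated with 200 nmole of a random double-stranded 16-mer DNA library in Tris/NaCl/DTT/glycerol buffer at room temperature for 30 min, then crosslinked with 0.1% formaldehyde after washing, ligated by proximity, amplified and sequenced. For binding signal, each hexamer's read frequency for a factor is divided by its frequency for the tag-only sample.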

[2] = molecular target: T2, ETV3L (Homo sapiens, UniProt Q6ZN32 1-361)
T2 sequence: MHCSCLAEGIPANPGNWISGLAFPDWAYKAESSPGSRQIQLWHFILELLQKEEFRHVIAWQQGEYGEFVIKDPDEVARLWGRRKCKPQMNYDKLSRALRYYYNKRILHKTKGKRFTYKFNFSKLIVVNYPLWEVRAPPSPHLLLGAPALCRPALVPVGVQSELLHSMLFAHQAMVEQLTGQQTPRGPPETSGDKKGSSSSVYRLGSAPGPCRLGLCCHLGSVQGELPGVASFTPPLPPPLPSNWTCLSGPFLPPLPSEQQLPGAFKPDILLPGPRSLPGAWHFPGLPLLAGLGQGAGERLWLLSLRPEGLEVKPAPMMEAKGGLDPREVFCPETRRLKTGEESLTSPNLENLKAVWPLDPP
In short: as §1

[3] = molecular target: T3, ETS2 (Homo sapiens, UniProt P15036 1-469)
T3 sequence: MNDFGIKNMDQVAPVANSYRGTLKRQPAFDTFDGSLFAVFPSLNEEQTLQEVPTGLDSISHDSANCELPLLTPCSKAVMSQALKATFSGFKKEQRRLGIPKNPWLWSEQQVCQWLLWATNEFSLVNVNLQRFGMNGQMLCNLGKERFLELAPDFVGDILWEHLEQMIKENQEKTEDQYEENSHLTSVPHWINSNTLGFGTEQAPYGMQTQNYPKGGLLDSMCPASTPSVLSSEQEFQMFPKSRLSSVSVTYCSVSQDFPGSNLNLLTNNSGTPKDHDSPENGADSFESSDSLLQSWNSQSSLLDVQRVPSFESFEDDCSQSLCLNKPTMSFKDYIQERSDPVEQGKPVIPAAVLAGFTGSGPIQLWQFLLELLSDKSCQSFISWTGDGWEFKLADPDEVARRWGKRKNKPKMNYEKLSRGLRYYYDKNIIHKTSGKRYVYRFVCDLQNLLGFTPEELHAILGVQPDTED
In short: as §1

[4] = molecular target: T4, SPDEF (Homo sapiens, UniProt O95238 1-335)
T4 sequence: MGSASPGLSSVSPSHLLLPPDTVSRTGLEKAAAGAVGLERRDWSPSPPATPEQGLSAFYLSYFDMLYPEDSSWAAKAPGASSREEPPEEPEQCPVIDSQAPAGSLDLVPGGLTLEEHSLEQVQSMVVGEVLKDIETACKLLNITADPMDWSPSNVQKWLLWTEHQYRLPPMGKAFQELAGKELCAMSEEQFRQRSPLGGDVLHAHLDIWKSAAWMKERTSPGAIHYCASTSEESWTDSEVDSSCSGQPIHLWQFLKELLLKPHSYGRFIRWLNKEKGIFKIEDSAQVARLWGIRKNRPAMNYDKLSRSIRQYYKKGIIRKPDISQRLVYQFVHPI
In short: as §1

[5] = molecular target: T5, ETV7 (Homo sapiens, UniProt Q9Y603 1-341)
T5 sequence: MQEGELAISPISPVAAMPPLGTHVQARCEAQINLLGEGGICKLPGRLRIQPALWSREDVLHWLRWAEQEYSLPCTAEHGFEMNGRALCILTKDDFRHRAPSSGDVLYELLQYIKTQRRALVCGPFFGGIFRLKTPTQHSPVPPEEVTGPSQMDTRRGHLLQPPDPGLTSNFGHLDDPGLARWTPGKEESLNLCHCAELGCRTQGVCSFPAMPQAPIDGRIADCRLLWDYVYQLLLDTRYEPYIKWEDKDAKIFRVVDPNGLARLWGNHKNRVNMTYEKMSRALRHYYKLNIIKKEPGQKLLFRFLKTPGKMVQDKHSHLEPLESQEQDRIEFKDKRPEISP
In short: as §1

[6] = molecular target: T6, ELF5 (Homo sapiens, UniProt Q9UKW6-2 1-255)
T6 sequence: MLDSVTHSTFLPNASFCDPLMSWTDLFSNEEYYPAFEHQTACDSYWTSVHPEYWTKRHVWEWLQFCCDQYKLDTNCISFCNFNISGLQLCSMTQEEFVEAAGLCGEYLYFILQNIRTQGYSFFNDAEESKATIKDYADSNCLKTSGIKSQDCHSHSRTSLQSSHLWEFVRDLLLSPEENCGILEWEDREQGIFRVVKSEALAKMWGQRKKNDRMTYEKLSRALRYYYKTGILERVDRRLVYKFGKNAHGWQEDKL
In short: as §1

[7] = molecular target: T7, ETV3 (Homo sapiens, UniProt P41162-2 1-143)
T7 sequence: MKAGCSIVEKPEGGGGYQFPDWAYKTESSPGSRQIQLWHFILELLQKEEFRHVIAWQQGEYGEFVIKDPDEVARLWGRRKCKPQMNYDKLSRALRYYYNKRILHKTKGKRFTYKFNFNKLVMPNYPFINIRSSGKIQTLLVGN
In short: as §1

[8] = molecular target: ETV6 (Homo sapiens, UniProt P41212 1-452)
In short: as §1

ETV6, sequence (P41212 whole entry): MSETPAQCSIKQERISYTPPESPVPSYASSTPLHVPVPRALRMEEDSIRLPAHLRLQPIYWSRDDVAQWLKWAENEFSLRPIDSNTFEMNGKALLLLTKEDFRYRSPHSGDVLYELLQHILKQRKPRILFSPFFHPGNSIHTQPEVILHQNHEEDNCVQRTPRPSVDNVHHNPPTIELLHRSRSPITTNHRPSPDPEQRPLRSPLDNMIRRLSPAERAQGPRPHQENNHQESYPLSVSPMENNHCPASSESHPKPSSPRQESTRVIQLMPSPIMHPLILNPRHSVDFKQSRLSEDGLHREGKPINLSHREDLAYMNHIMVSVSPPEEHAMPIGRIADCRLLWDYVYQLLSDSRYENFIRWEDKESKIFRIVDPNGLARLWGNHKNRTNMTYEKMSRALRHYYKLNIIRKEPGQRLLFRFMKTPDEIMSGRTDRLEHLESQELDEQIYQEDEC

Sequence	binding signal [1]	binding signal [2]	binding signal [3]	binding signal [4]	binding signal [5]	binding signal [6]	binding signal [7]	binding signal [8]
ATCTCG	1.36 fold enrichment (6-mer frequency, TF over GST control)	1.38 fold enrichment (6-mer frequency, TF over GST control)	1.42 fold enrichment (6-mer frequency, TF over GST control)	1.28 fold enrichment (6-mer frequency, TF over GST control)	1.38 fold enrichment (6-mer frequency, TF over GST control)	1.28 fold enrichment (6-mer frequency, TF over GST control)	1.29 fold enrichment (6-mer frequency, TF over GST control)	1.3 fold enrichment (6-mer frequency, TF over GST control)
CCTATC	1.17 fold enrichment (6-mer frequency, TF over GST control)	1.22 fold enrichment (6-mer frequency, TF over GST control)	1.2 fold enrichment (6-mer frequency, TF over GST control)	1.29 fold enrichment (6-mer frequency, TF over GST control)	1.3 fold enrichment (6-mer frequency, TF over GST control)	1.12 fold enrichment (6-mer frequency, TF over GST control)	1.2 fold enrichment (6-mer frequency, TF over GST control)	1.12 fold enrichment (6-mer frequency, TF over GST control)
TCTCCT	1.34 fold enrichment (6-mer frequency, TF over GST control)	1.73 fold enrichment (6-mer frequency, TF over GST control)	1.52 fold enrichment (6-mer frequency, TF over GST control)	1.32 fold enrichment (6-mer frequency, TF over GST control)	1.46 fold enrichment (6-mer frequency, TF over GST control)	1.41 fold enrichment (6-mer frequency, TF over GST control)	1.41 fold enrichment (6-mer frequency, TF over GST control)	1.44 fold enrichment (6-mer frequency, TF over GST control)
TACGAT	1.07 fold enrichment (6-mer frequency, TF over GST control)	1.13 fold enrichment (6-mer frequency, TF over GST control)	1.15 fold enrichment (6-mer frequency, TF over GST control)	1.11 fold enrichment (6-mer frequency, TF over GST control)	1.07 fold enrichment (6-mer frequency, TF over GST control)	1.03 fold enrichment (6-mer frequency, TF over GST control)	1 fold enrichment (6-mer frequency, TF over GST control)	1.03 fold enrichment (6-mer frequency, TF over GST control)
CGACTC	1.59 fold enrichment (6-mer frequency, TF over GST control)	1.36 fold enrichment (6-mer frequency, TF over GST control)	1.38 fold enrichment (6-mer frequency, TF over GST control)	1.29 fold enrichment (6-mer frequency, TF over GST control)	1.29 fold enrichment (6-mer frequency, TF over GST control)	1.33 fold enrichment (6-mer frequency, TF over GST control)	1.29 fold enrichment (6-mer frequency, TF over GST control)	1.38 fold enrichment (6-mer frequency, TF over GST control)
TTTAAC	1.28 fold enrichment (6-mer frequency, TF over GST control)	1.17 fold enrichment (6-mer frequency, TF over GST control)	1.16 fold enrichment (6-mer frequency, TF over GST control)	1.12 fold enrichment (6-mer frequency, TF over GST control)	1.07 fold enrichment (6-mer frequency, TF over GST control)	1.11 fold enrichment (6-mer frequency, TF over GST control)	1.21 fold enrichment (6-mer frequency, TF over GST control)	1.19 fold enrichment (6-mer frequency, TF over GST control)
CGATTC	1.09 fold enrichment (6-mer frequency, TF over GST control)	1.18 fold enrichment (6-mer frequency, TF over GST control)	1.24 fold enrichment (6-mer frequency, TF over GST control)	1.13 fold enrichment (6-mer frequency, TF over GST control)	1.06 fold enrichment (6-mer frequency, TF over GST control)	1.11 fold enrichment (6-mer frequency, TF over GST control)	1.23 fold enrichment (6-mer frequency, TF over GST control)	1.11 fold enrichment (6-mer frequency, TF over GST control)
TTGTGT	1.4 fold enrichment (6-mer frequency, TF over GST control)	1.15 fold enrichment (6-mer frequency, TF over GST control)	1.16 fold enrichment (6-mer frequency, TF over GST control)	1.26 fold enrichment (6-mer frequency, TF over GST control)	1.34 fold enrichment (6-mer frequency, TF over GST control)	1.16 fold enrichment (6-mer frequency, TF over GST control)	1.27 fold enrichment (6-mer frequency, TF over GST control)	1.19 fold enrichment (6-mer frequency, TF over GST control)
CTCTAC	1.45 fold enrichment (6-mer frequency, TF over GST control)	1.66 fold enrichment (6-mer frequency, TF over GST control)	1.48 fold enrichment (6-mer frequency, TF over GST control)	1.54 fold enrichment (6-mer frequency, TF over GST control)	1.28 fold enrichment (6-mer frequency, TF over GST control)	1.52 fold enrichment (6-mer frequency, TF over GST control)	1.51 fold enrichment (6-mer frequency, TF over GST control)	1.43 fold enrichment (6-mer frequency, TF over GST control)
